The panel holds about 79,000 compounds, 15% with a hit somewhere; the sample as a whole holds those more often. Active and inactive are the calls of the source. Cut-off read from the data, not from the text of the source: active = growth inhibition above about 70%; inactive = the rest. Where a SMILES comes first, the peptide text is derived from it. Bridges are numbered along the chain shown (N, C = ends). [ ]: non-standard residue; d: D form. The star is where a group is joined. ξ: configuration not given here. PhAc = O=C(Cc1ccccc1)*; ξP = O=C(O)C1CCCN1
Assay: NCI Yeast Anticancer Drug Screen. Data for the rad50 strain (AID 155);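 note: 0% = growth of vehicle-only cultures of the same strain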
Conditions: S. cerevisiae rad50 strain growth inhibition; at 50.0 µM; stronger effect = higher value
How it was run: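 Compounds were tested on a yeast strain with an engineered DNA damage repair alteration; the reported value is growth inhibition normalised to vehicle treatment.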
For `BrC1(Br)C2CC/C=C/CCCCC21` (stereo unspecified), the growth inhibition was -10.1% (inactive). In the case of `C1=C(c2ccccc2)OC(c2ccccc2)=C(c2ccccc2)[P+]1(c1ccccc1)c1ccccc1`, the growth inhibition is reported as 99.5% (active). With `COc1ccc2nc3cccc([N+](=O)[O-])c3c(NCCC(=O)O)c2c1` the growth inhibition was 56.1% (inactive). With `O=C1CCN(C(=O)C2=CC(=O)OC2)C1` the growth inhibition was -15.2% (inactive). With `COC(=O)c1ccccc1NC(=O)Nc1ccccc1` the growth inhibition was 3.1% (inactive). With `CC1(C)Cc2ccccc2C(C)(Cl)C(=O)N1` (stereo unspecified) the growth inhibition was -10.8% (inactive). In the case of `COc1cc(C)n2nnnc2n1`, the growth inhibition is reported as 9.5% (inactive). In the case of `CC1=C(C(=O)OCCc2ccc([N+](=O)[O-])cc2)C(c2cccc([N+](=O)[O-])c2)C(C(=O)OC(C)C)=C(C)N1` (stereo unspecified), the growth inhibition is reported as 0.15% (inactive). For `COc1ccc2oc3c(ccc[n+]3C)c(=O)c2c1`, the growth inhibition was -22.9% (inactive). For `C=C(CBr)CCCOCc1ccccc1`, the growth inhibition was 10.8% (inactive). With `CCc1cn(C2CC(CO)C(CO)S2)c(=O)[nH]c1=O` (stereo unspecified) the growth inhibition was -5.5% (inactive).

Assay: NCI Yeast Anticancer Drug Screen. Data for the mec2-1 strain (AID 157)
Conditions: S. cerevisiae mec2-1 strain, at 50.0 µM, stronger effect = higher value
How it was run: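 Yeast mec2-1 mutant treated with compound. Readout: growth inhibition vs vehicle controls.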
For `O=CN(c1ccccc1)c1ccccc1`, the growth inhibition was -2.4% (inactive). With `COC1(OC)CC2C(=O)N(Cc3ccccc3)C1C(S(=O)(=O)c1ccccc1)C2S(=O)(=O)c1ccccc1` (stereo unspecified) the growth inhibition was 29.5% (inactive). For `COC(=O)c1c2c(cc3c1CC1(Cc4cc5c(cc4C1=O)CCC5)C3)CCC2` (stereo unspecified), the growth inhibition was -37% (inactive). With `COc1ccc(CCNC(=O)Cc2ccc(Cl)cc2)cc1OC` the growth inhibition was -4.65% (inactive). With `Cc1c(Cl)c(C)c(Cc2c(C)c(Cl)c(C)c(Cl)c2O)c(O)c1Cl` the growth inhibition was -40.4% (inactive). In the case of `CC1OC(OC2C(CO)OC(O[C@H]3CC[C@@]4(C)C(=CC[C@H]5[C@@H]6C[C@@H]7O[C@]8(CC[C@@H](C)CN8)[C@@H](C)[C@@H]7[C@@]6(C)CC[C@@H]54)C3)C(O)C2O)C(O)C(O)C1O` (stereo partly specified), the growth inhibition is reported as -26.6% (inactive). For `CC1=CC(NCCC(=O)O)NC(=O)N1` (stereo unspecified), the growth inhibition was -6.2% (inactive). In the case of `COc1cccc(C2CC(C)(N3CCCC3)Oc3cc4c(cc32)OCO4)c1O` (stereo unspecified), the growth inhibition is reported as 13.9% (inactive). For `CC(C)[C@H]1CC[C@@](C)(C(=O)O)C1`, the growth inhibition was 7.5% (inactive). For `CC[N+](C)(CC)CC(O)C[N+]1(C)CC2CCCCC2C1` (stereo unspecified), the growth inhibition was -1.7% (inactive). With `Nc1nc(N)nc(SCC(=O)O)n1` the growth inhibition was -23.2% (inactive). With `COc1nc(NC2OC(CO)C(O)C(O)C2O)c(C(C)=O)c(=O)n1C` (stereo unspecified) the growth inhibition was 2.25% (inactive). In the case of `CC(=O)OC1CC2CCC1(c1ccccc1)C2` (stereo unspecified), the growth inhibition is reported as -25.1% (inactive). In the case of `Nc1c(Cl)cc2c(c1Br)C(=O)c1ccccc1C2=O`, the growth inhibition is reported as -3.5% (inactive). For `Cc1ccc(OC(=O)c2cc([N+](=O)[O-])cc([N+](=O)[O-])c2)cc1`, the growth inhibition was -0.5% (inactive). For `CCOC(=O)CC(=O)C(=O)NNC1=NCCN1`, the growth inhibition was 11.6% (inactive). With `NCCc1c(-c2cccnc2)[nH]c2ccccc12` the growth inhibition was -9.1% (inactive). With `CCCCCCCCCCCCCCCCOc1ccc(-c2cc(=O)n(C)n2C)cc1` the growth inhibition was -18.6% (inactive). With `COc1ccc(N2C(=O)/C(=C/c3ccc(N(CCC#N)CCC#N)cc3C)N=C2c2cc([N+](=O)[O-])ccc2Cl)cc1` the growth inhibition was 0.95% (inactive). For `CSCNC(=S)Nc1ccc(Cl)c(Cl)c1`, the growth inhibition was 45% (inactive). With `COc1cc(C(=O)CC(=O)Cc2ccc3ccccc3n2)cc(OC)c1OC` the growth inhibition was 1.3% (inactive). With `C[N+](C)(C)CC(=O)N/N=C(\C(=O)NC1=C(Cl)C(=O)c2ccccc2C1=O)C(C#N)c1csc(-c2ccc([N+](=O)[O-])cc2)n1` (stereo unspecified) the growth inhibition was 26.6% (inactive). With `O=[N+]([O-])c1cccc(-c2csc(NNC3=NC/C(=C/c4ccc5c(c4)OCO5)S3)n2)c1` the growth inhibition was -7.9% (inactive). In the case of `O=C(Cc1ccccc1)N[C@@H]1COC(=O)C2CCCN2C(=O)[C@@H]2CCCN2C1=O` (stereo partly specified) (PhAc-[dS]-Pro-[ξP]; ester 1-C), the growth inhibition is reported as -1.7% (inactive). In the case of `COc1ccc(C(=O)C(O)c2ccc(OC)cc2)cc1` (stereo unspecified), the growth inhibition is reported as -8.65% (inactive). For `Cc1ncc([N+](=O)[O-])n1CCNC(=O)CCCCCn1ccnc1[N+](=O)[O-]`, the growth inhibition was -4.05% (inactive). With `OC1c2ccccc2-c2ccc(NCc3ccc4c(c3)OCO4)cc21` (stereo unspecified) the growth inhibition was -11.2% (inactive). For `Cc1cccc(/C=C/c2csnn2)n1`, the growth inhibition was -6.75% (inactive). In the case of `O=[N+]([O-])c1ccc(N/N=C/C2CCCCCC2)c([N+](=O)[O-])c1`, the growth inhibition is reported as 13.6% (inactive). In the case of `BrC1(Br)C2CC/C=C/CCCCC21` (stereo unspecified), the growth inhibition is reported as 13.9% (inactive). For `C1=C(c2ccccc2)OC(c2ccccc2)=C(c2ccccc2)[P+]1(c1ccccc1)c1ccccc1`, the growth inhibition was 99.7% (active). For `COc1ccc2nc3cccc([N+](=O)[O-])c3c(NCCC(=O)O)c2c1`, the growth inhibition was -18.9% (inactive). In the case of `O=C1CCN(C(=O)C2=CC(=O)OC2)C1`, the growth inhibition is reported as -1.8% (inactive). For `COC(=O)c1ccccc1NC(=O)Nc1ccccc1`, the growth inhibition was 9.35% (inactive). For `CC1(C)Cc2ccccc2C(C)(Cl)C(=O)N1` (stereo unspecified), the growth inhibition was 0.3% (inactive). With `COc1cc(C)n2nnnc2n1` the growth inhibition was -6.2% (inactive). In the case of `CC1=C(C(=O)OCCc2ccc([N+](=O)[O-])cc2)C(c2cccc([N+](=O)[O-])c2)C(C(=O)OC(C)C)=C(C)N1` (stereo unspecified), the growth inhibition is reported as -6.95% (inactive). For `COc1ccc2oc3c(ccc[n+]3C)c(=O)c2c1`, the growth inhibition was -14.7% (inactive). With `C=C(CBr)CCCOCc1ccccc1` the growth inhibition was -7.25% (inactive). With `CCc1cn(C2CC(CO)C(CO)S2)c(=O)[nH]c1=O` (stereo unspecified) the growth inhibition was -33% (inactive).
